# PAFAH1B3 FP inh: PAFAH1B3 (human) inhibition; hit rate 0.28% among 340,000; Q15102; recombinant PAFAH1B3, FP-rhodamine probe, fluorescence polarization; AID 492972; inhibition, % at 3.39 µM;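 active = inhibition above the screen-wide average of all tested compounds plus 3 SD, cut at about 25% in these data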
# PAFAH1B2 FP inh: PAFAH1B2 (human) inhibition | P68402 | recombinant PAFAH1B2, FP-rhodamine activity probe, fluorescence polarization | inhibition, % at 3.39 µM | hit rate 1.2% among 340,000 | AID 492953;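 active = inhibition above the mean of all tested compounds plus 3 SD, cut at about 24% in these data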
# pPAFAH FP inh: inhibitors of human plasma PAF acetylhydrolase (pPAFAH); hit rate 1.5% among 330,000; inhibition, % at 3.39 µM; recombinant pPAFAH, FP-rhodamine probe fluorescence polarization; Q13093;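 active = inhibition above the mean inhibition across the screen plus 3 SD, cut at about 25% in these data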;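 also: inhibitors block binding of the rhodamine activity-based probe so polarization drops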
# DAGLB inhibitor: diacylglycerol lipase beta (human) inhibition; Q8NCG7; HEK293T DAGLB membrane lysate, EnzChek fluorogenic substrate; inhibition, % at 5.17 µM; hit rate 0.059% among 340,000; in the data active = inhibition above about 34%
# Target sequence (Q8NCG7 whole entry, looked up): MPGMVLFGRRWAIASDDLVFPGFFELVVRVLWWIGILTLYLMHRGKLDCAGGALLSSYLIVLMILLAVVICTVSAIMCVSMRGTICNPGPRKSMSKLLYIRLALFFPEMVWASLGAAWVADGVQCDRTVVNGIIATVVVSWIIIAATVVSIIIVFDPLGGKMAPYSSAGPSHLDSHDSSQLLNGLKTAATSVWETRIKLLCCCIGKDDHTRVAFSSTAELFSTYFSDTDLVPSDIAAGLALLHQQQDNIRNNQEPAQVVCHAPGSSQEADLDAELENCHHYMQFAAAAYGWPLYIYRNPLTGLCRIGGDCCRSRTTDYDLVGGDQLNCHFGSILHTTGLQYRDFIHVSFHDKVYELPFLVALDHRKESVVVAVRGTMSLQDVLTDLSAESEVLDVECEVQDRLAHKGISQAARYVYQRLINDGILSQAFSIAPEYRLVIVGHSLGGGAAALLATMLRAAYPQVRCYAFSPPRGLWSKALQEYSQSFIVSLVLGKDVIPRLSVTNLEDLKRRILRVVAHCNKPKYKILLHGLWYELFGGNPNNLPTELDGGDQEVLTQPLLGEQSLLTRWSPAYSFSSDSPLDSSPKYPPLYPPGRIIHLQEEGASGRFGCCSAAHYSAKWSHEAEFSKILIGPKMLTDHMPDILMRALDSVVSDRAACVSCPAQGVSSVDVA
# PAFAH2 FP inh: PAFAH2 (human) inhibition. Q99487. recombinant PAFAH2, FP-rhodamine activity probe, fluorescence polarization. inhibition, % at 3.39 µM. hit rate 0.99% among 340,000. AID 492956;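 active = inhibition above the mean over all tested compounds plus 3 SD, cut at about 30% in these data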;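 also: inhibitors block probe labeling of enzyme so polarization drops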
# ATG4B inhibitor: inhibitors of human ATG4B cysteine protease; Q9Y4P1; ATG4B cleavage of LC3-PLA2, NBD-HPC fluorescence, 1 h; inhibition, % at 8.33 µM; hit rate 0.51% among 340,000; AID 504462; in the data active = inhibition above about 40%
# pPAFAH confirm: confirmation of human plasma PAF acetylhydrolase (pPAFAH) inhibitors; shares compounds with pPAFAH FP inh; recombinant pPAFAH, FP-Rh probe fluorescence polarization; inhibition, % at 3.39 µM; hit rate 72% among 2,300;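 active = mean inhibition of the triplicate above the hit cutoff set for the earlier primary screen, cut at about 25% in these data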
# A number is an active result; . = inactive; / = no result given. Most compounds without a hit are left out; they make up all but 3% or so of the library.
SMILES,PAFAH1B3 FP inh,PAFAH1B2 FP inh,pPAFAH FP inh,DAGLB inhibitor,PAFAH2 FP inh,ATG4B inhibitor,pPAFAH confirm
O=C(O)c1cc(Cl)ccc1-c1ccc(/C=C/c2cc(C(F)(F)F)[nH]c(=O)n2)o1,.,.,43,.,.,.,.
Cc1ccc(NC(=O)CSc2nnc(-c3ccco3)c(-c3ccco3)n2)cc1,.,.,48,.,.,.,29
CN(CC(=O)NCCCN1CCOCC1)S(=O)(=O)c1cc(Cl)ccc1Cl,.,.,/,.,.,.,/
CC(C)N=c1scc(-c2ccco2)n1/N=C/c1ccc(O)c(O)c1,.,.,64,.,.,.,69
CC(C)Oc1ccc(CNCCC2(C(C)C)CCOC(C)(C)C2)cc1 (stereo not drawn),.,.,57,.,.,.,.
COc1ccc(CNC(=O)CN2C(=O)NC3(CCCCCC3)C2=O)cc1,.,.,61,.,.,.,.
COc1ccccc1NC(=O)CSc1nnnn1-c1ccccc1F,.,.,.,.,.,.,/
Cc1ccc(S(=O)(=O)NNC(=O)c2ccccc2O)cc1,.,.,.,.,.,.,/
COC/C=C/C1=CC2=CC(=O)C(C)(OC(=O)c3cnc4ccccc4n3)C(=O)C2=CN1c1ccccc1 (stereo not drawn),/,/,.,/,/,.,/
C=CCn1c(SCC(=O)c2ccc(O)c(O)c2)nnc1-c1cccnc1,.,.,50,.,.,.,.
COc1cccc(/C=N/NC(=O)c2cc(-c3ccccn3)nc3ccccc23)c1O,.,.,.,.,.,.,/
Cc1ccccc1N=Nc1ccc(O)c2ncccc12,.,.,41.5,.,.,.,36.3
Nc1ccc(Nc2ccccc2)c(S(=O)(=O)O)c1,.,.,60,.,.,.,.
CCOC(=O)N1CCN(C(=O)CCN2C(=O)COc3ccc(C)cc32)CC1,.,.,77.5,.,.,.,.
C[C@@H]1O[C@@H](O[C@H]2[C@H](O)[C@@H](O)[C@H](Oc3c(-c4ccc(O)c(O)c4)oc4cc(O)cc(O)c4c3=O)O[C@@H]2CO)[C@H](O)[C@H](O)[C@H]1O,.,.,.,.,.,.,/
O=C(COc1ccccc1)N[C@@H]1c2ccccc2CC[C@@H]1O,.,.,.,.,.,/,/
CN(C)S(=O)(=O)N1CCN(CC(O)COc2ccc(-c3ccccc3)cc2)CC1 (stereo not drawn),.,.,.,.,.,.,/
CCOC(=O)C1CCCN(C(=O)C2c3ccccc3Oc3ccccc32)C1 (stereo not drawn),43.1,24.2,54.9,.,54.3,.,.
O=C(NCCC(=O)N(CCc1ccccc1)Cc1ccccc1)c1ccccc1Cl,.,.,46.0,.,.,.,.
Cc1ccc(C)c(N2CCN(S(=O)(=O)c3ccc4c(c3)CCN4C(=O)CCC(=O)O)CC2)c1,.,.,.,.,.,.,/
O=C(COC(=O)c1ccc(F)c(S(=O)(=O)N2CCOCC2)c1)NCCc1ccccc1,.,.,.,.,.,.,/
O=S(=O)(O)c1cccc2c(N=Nc3ccc(O)c4ncccc34)cccc12,63.8,40.8,91.9,.,65.7,.,91.4
Cc1ccc(S(=O)(=O)Nc2ccccc2N=Cc2c(F)c(F)c(F)c(F)c2F)cc1,.,.,/,.,.,.,/
O=C1c2ccccc2-c2onc3ccc(NCc4ccco4)c1c23,104,105,82,.,121,.,104
Clc1ccc2c(N/N=C/c3ccc(Br)cc3)ccnc2c1,.,.,.,.,.,.,/
SMILES,PAFAH1B3 FP inh,PAFAH1B2 FP inh,pPAFAH FP inh,DAGLB inhibitor,PAFAH2 FP inh,ATG4B inhibitor,pPAFAH confirm
O=C(O)CCSc1nnc(COc2cccc3ccccc23)n1-c1cccc(Cl)c1,.,.,.,.,.,.,/
C=CCn1c(SCC(=O)c2ccc(O)c(O)c2)nnc1-c1cccc(C)c1,.,.,35,.,.,.,80
Cc1cccc(N2CCN(C(=O)c3cccc(N4CCCC4=O)c3)C(C)C2)c1 (stereo not drawn),.,.,.,.,.,.,/
COc1ccc(N2CCN(C(=O)c3ccc(C(C)(C)C)cc3)CC2)cc1,.,.,.,.,.,.,/
COc1ccc(C(=O)NCCS(=O)(=O)NCc2ccc3c(c2)OCO3)cc1,.,.,38.9,.,.,.,.
Cc1ccc(-n2nc(C(=O)c3ccccc3)n3c(=O)c(Cc4ccccc4)nnc23)cc1,.,.,.,.,.,.,/
Cc1c(NC(=O)c2ccccc2NC(=O)c2ccccc2)cccc1C(=O)O,.,.,.,.,.,.,/
CCOC(=O)c1c(N)sc(=S)c2c1CCC2,.,.,49,.,.,.,.
O=[N+]([O-])c1cc(-c2ccc(/C=N/c3nc4ccccn4c3-c3ccco3)o2)ccc1Cl,.,.,35,.,.,.,.
CN(CC(=O)Nc1ccc(N2CCOCC2)cc1)CC(=O)Nc1ccc(N2CCOCC2)cc1,.,.,42,.,.,.,35
CC(=O)N1c2ccc(S(=O)(=O)N3CCC(C(=O)Nc4ncccc4C)CC3)cc2CC1C (stereo not drawn),.,.,.,.,.,.,/
CN1C(C(=O)NCc2ccco2)=CC(c2ccc(F)cc2)=NS1(=O)=O,.,.,67,.,.,.,.
COc1cc(OC)c(S(=O)(=O)NC(C)C)cc1S(=O)(=O)NC(C)C,.,.,.,.,.,.,/
CCCn1nc([N+](=O)[O-])c(C(C#N)c2nc3ccccc3o2)c(Cl)c1=O (stereo not drawn),28,39,69,70,46,84,58
C/C(CC(=O)Nc1ccccc1C#N)=N\NC(=O)c1ccncc1,.,.,.,.,.,.,/
Cc1cc(OC(=O)c2ccc(C)c(C)c2)c([N+](=O)[O-])c(=O)[nH]1,.,.,.,.,.,.,/
NN1C(=O)/C(=C\c2ccco2)SC1=S,/,/,42,/,/,.,.
CCc1cccc(CC)c1NC(=O)CN1CCN(S(=O)(=O)c2ccccc2)CC1,.,.,.,.,.,.,/
O=C1CCCC2=C1C(c1ccc(O)c(O)c1)Nc1ccc3ccccc3c12 (stereo not drawn),.,.,35.7,.,.,.,31.2
CCOC(=O)c1cc(-c2ccc(/C=C3/C(=O)NC(=O)C(C#N)=C3C)o2)ccc1Cl,.,.,46,.,.,.,48
O=C(NC1CCN(c2ncccn2)CC1)c1ccccc1Cl,.,.,.,.,.,.,/
O=C(CCCN1C(=O)/C(=C/c2ccco2)SC1=S)Nc1cccc(C(=O)O)c1,.,.,50,.,.,.,.
COc1cccc(NC(=O)CSc2nnc(-c3ccco3)c(-c3ccco3)n2)c1,.,.,41,.,.,.,.
CC(C)(C)c1ccc(OCc2ccc(C(=O)NN)o2)cc1,.,.,.,.,.,.,/
CC(=O)N(C)C1=C(O)c2ccccc2C(=O)C1=O,.,.,.,.,.,.,/
COc1ccccc1NC(=O)COC(=O)c1ccc([N+](=O)[O-])s1,26,.,37,.,38,.,.
COc1cc([N+](=O)[O-])cc(/C=N/NC(=O)c2cc(-c3ccccc3)nc3ccccc23)c1O,.,.,36,.,.,.,35
O=C(O)COc1ccccc1/C=N/NC(=O)c1cc(-c2ccc(F)cc2)nc2ccccc12,.,.,.,.,.,.,/
Cc1nn(-c2ccc(Br)cc2)c(=O)c2ccccc12,.,.,51,.,.,.,.
Cc1cc(C(=O)OCC(=O)N2CC(=O)Nc3ccccc32)c(C)n1-c1ccc(F)cc1,.,.,37.3,.,.,.,30.3

# Compound activity as filed in PubChem.
